# GSIS activator: GLuc luminescence reporter in INS-1E cells, primary screen for activators of glucose-dependent secretion of insulin; activation, % at 16.6 µM; hit rate 0.61% among 370,000; INS-1E GLuc reporter insulin secretion, 2-3 h;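 active = lowest replicate activation of at least 40%, so every replicate reaches that level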;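 note: 0% = median of neutral control wells and 100% = median of IBMX positive control wells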
# Wnt bcat act: activators of Wnt/beta-catenin signaling; AID 743398; Wnt/beta-catenin reporter cell assay, activator, plate reader; hit rate 1.2% among 300,000; activation, % at 9.35 µM; in the data active = activation above about 30%, passing the limit was not always enough; inconclusive = no clear call, values can overlap the other calls;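 note: 0% = neutral control wells and 100% = positive control wells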
# MITF act: activators of MITF-driven TRPM1 promoter activity in SK-MEL-5 cells. hit rate 0.75% among 300,000. activation, % at 12.5 µM. AID 588334. SK-MEL-5 TRPM1-promoter luciferase, 24 h; % of positive control, neutral wells = 0;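 active = mean activation of at least 80% with every replicate also reaching 80%; inconclusive = mean reaches 80% but some replicate falls short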;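 note: 0% = neutral control wells and 100% = parthenolide positive control wells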
# F508del corr: correctors of CFTR F508del function in bronchial epithelial cells; CFBE cells, YFP halide quenching; stimulated with forskolin plus potentiator P3; % fluorescence drop versus neutral controls; activity (quench increase), % at 7.58 µM; hit rate 0.36% among 350,000;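 active = mean added fluorescence quench of at least 8% versus neutral control, with both replicates also reaching 8%; inconclusive = only one of the mean or replicate conditions met; inactive = mean below 8% and not both replicates reaching 8%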;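 note: cells transiently co-express mutant CFTR-F508del with the halide-sensitive YFP; corrector assay measuring rescue of mutant channel to the surface after 24 h compound exposure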
# Env fusion inh: inhibitors of HIV Env-mediated cell fusion; HeLa-JRFL Env/CEM21 cell fusion, luciferase; inhibition, % at 12.3 µM; hit rate 1.1% among 360,000;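 active = mean replicate inhibition score of at least 50 and every replicate individually at or above 50; inconclusive = only one of the two criteria met; inactive = mean below 50 and not all replicates reaching 50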;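 note: 0% = plate neutral controls and 100% = maraviroc near 300 nM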
# * marks the source's active call; other numbers are inactive results; ? = inconclusive; nt = no result given; ! = repeats disagree; [ ] = another dose, or the depositor's remark. Shown are actives, neighbours in structure and some others; about 2.7% of the full set was active somewhere.
SMILES,GSIS activator,Wnt bcat act,MITF act,F508del corr,Env fusion inh
COc1ccc2nc(C)cc(N/N=C/c3cccc(OC)c3O)c2c1,13.5,-6.9,nt,-7.4,-5.6
Cc1nc2cc(-c3ccccc3)sc2c(=O)n1N,13.0,0.8,-90.6,-2.5,64.4*
C/C(=N\NC(=O)c1cccc(C)c1O)c1ccc(NC(=O)Cc2ccccc2)cc1,-12.3,12.8,92.1*,0.5,-232.0
c1cnc2ccc(C(c3nnnn3C3CCCCC3)N3CCCCC3)cc2c1 (stereo unspecified),nt,7.0,-0.9,nt,105.3*
Cc1cc(C(=O)COC(=O)c2ccc(Br)o2)c(C)n1C,8.3,17.0,111.5*,-0.1,-49.0
C[C@H](CO)N1C[C@H](C)[C@@H](CN(C)C(=O)Nc2cccc(C(F)(F)F)c2)OCc2ccccc2-c2ccccc2C1=O,6.9,nt,nt,2.2,58.4*[16.7 µM]
O=C(Cc1ccccc1)N[C@@H]1CC[C@H](CC(=O)N2CCCCC2)O[C@H]1CO,-4.2,nt,nt,1.0,13.4[16.7 µM]
Nc1nc(N)nc(-c2ccc(Cl)c(Cl)c2)n1,-2.1,37.6*,70.6,3.6,28.1
O=C(O)C[C@H]1C[C@H]2c3cc(NC(=O)CC4CC4)ccc3O[C@H]2[C@H](CO)O1,2.8,nt,nt,0.6,-1.3[16.7 µM]
C[C@@H]1CN([C@H](C)CO)C(=O)c2cc(C#CCN(C)C)cnc2O[C@H]1CN(C)S(C)(=O)=O,14.9,nt,nt,-1.0,-0.9[16.7 µM]
O=C1[C@H]2[C@@H](c3ccc(F)cc3)N3C(=O)N(c4cccc(Cl)c4)C(=O)[C@@]3(Cc3ccccc3)[C@H]2C(=O)N1C1CCCCC1,0.5,-6.4,0.7,-1.0,14.4
Cc1c(OC(C)C(=O)NCc2ccccn2)ccc2c3c(c(=O)oc12)CCC3 (stereo unspecified),27.1,2.4,3.1,1.9,-3.1
COc1ccc(CN2[C@@H]3CN(C(=O)Nc4ccc(F)cc4)c4ccccc4[C@@H]3[C@@H]2CO)cc1,-19.3,nt,nt,-2.3,nt
CCNc1nc(Oc2ccc(C(=O)OC)cc2)nc(N(C)C)n1,nt,nt,5.0,nt,nt
N/C(=N\OC(=O)c1ccc(Br)cc1)c1ccncc1,-4.3,11.6,97.9*,-3.1,-80.0
Cc1ccc(NC(=O)c2cc(-c3cccs3)on2)cc1C,-0.2,38.7*,99.2*,0.8,-15.2
O=C(CSc1ccccn1)Nc1ccc2c(c1)OCO2,13.9,28.2,nt,-0.7,-15.1
CC(C)(C)NC(=O)c1cccc2c1-c1ccccc1C2=O,7.0,1.5,4.3,10.1*,16.6
O=C(c1ccc(Cl)c(Cl)c1)N1CCC(=O)N(C(COCc2cccc(C(F)(F)F)c2)Cc2ccccc2)CC1 (stereo unspecified),-15.5,-4.6,1.4,0.1,79.8*
COc1ccc(CCN2C(=O)CC(Cc3ccc(Br)cc3)C2=O)cc1OC (stereo unspecified),-19.9,-5.4,17.3,nt,nt
COc1cc(CN2CC3(CCN(C)CC3)c3c([nH]c4cc(OC)ccc34)[C@@H]2CO)cc(OC)c1,-0.5,nt,nt,nt,nt
CN1C(=O)c2cc(NC(=O)c3cccs3)ccc2OC[C@H]2O[C@@H](CC(=O)O)CC[C@H]21,3.7,nt,nt,-0.6,nt
C=CCn1cnc2c(sc3nc(C)cc(C)c32)c1=O,15.9,30.0,nt,2.2,-3.1
Cc1ccc(C(=O)Nc2ccc3ccccc3n2)cc1,-21.7,35.7*,41.2,2.9,-125.3
CCCCOc1ccc(C(=O)NCCc2ccccc2)cc1,-5.0,14.2,25.8,0.2,-64.1
SMILES,GSIS activator,Wnt bcat act,MITF act,F508del corr,Env fusion inh
O=C1/C(=C/c2cccc(F)c2)CSc2sccc21,42.6*,nt,-0.8,nt,nt
CC(C)CC#Cc1ccc2c(c1)O[C@@H](CN(C)Cc1ccc(F)cc1)[C@H](C)CN([C@H](C)CO)S2(=O)=O,45.7*,nt,nt,-4.2,25.2[16.7 µM]
CCC(c1nnnn1-c1ccc(OC)cc1)N1CCN(C/C=C/c2ccccc2)CC1 (stereo unspecified),-46.3,-2.9,nt,-1.9,11.0
COc1ccccc1C(=O)Nc1c2c(nn1-c1ccc(Cl)cc1)CS(=O)(=O)C2,2.3,-0.3,8.4,0.4,-1.6
CC(C)(C)[S@](=O)N1Cc2cc(C(=O)NCCc3ccncc3)nc(-c3cccc(-c4ccccc4)c3)c2[C@@H]1CCO,-26.1,nt,nt,-1.4,nt
Cc1ccc(C(=O)c2ccccc2C(=O)OCC(=O)N2CCCC2)cc1,5.6,5.7,7.2,-0.1,-7.7
COc1ccc(COc2cc(-c3cccc(OC)c3)nc3ccc(NC(=O)c4ccc(OC)cc4)cc23)cc1,-8.2,-23.7,-10.2,8.2*,-8.6
CCCNC(=O)N1CC2(CCN(Cc3ccccn3)CC2)c2c(n(C)c3cc(OC)ccc23)[C@H]1CO,11.3,nt,nt,-0.6,nt
CCC(=O)N1[C@@H](CO)[C@@H](c2ccc(-c3ccc(F)cc3)cc2)[C@@H]1CNC(C)=O,-10.1,nt,nt,-1.6,nt
Cc1ccc2[nH]c(C)c(/C=C/c3cc[n+](C)cc3)c2c1,-31.1,-4.1,-51.7,-1.3,59.9*
CCN1CCN(Cc2ccc(NC(=O)c3ccc(C)c(NC(=O)c4ccc5n[nH]nc5c4)c3)cc2C(F)(F)F)CC1,9.7,-4.4,-28.5,1.1,18.3
COc1ccc(C(=O)Nc2ccccc2C(=O)Nc2ccccc2)cc1,5.3,25.8,nt,8.8*,-99.9
O=C(CSC1=NCCN1)Nc1cccc([N+](=O)[O-])c1,9.0,40.9*,-36.9,10.3*,2.6
O=C(Nc1ccc(N2CCCC2)cc1)c1ccc(Br)o1,nt,nt,84.1*,nt,nt
O[Si](CCCN1CCCCC1)(c1ccc(F)cc1)C1CCCCC1 (stereo unspecified),nt,-1.0,23.4,8.8*,12.9
C[C@H]1CN([C@@H](C)CO)C(=O)c2cc(NS(=O)(=O)c3ccc(F)cc3)ccc2O[C@@H]1CN(C)C(=O)Nc1ccc2c(c1)OCO2,8.8,nt,nt,0.4,-14.5[16.7 µM]
O=C(Nc1ccc(C(F)(F)F)cc1)Nc1ccc2c(c1)[C@@H]1C[C@@H](CC(=O)N3CCc4ccccc4C3)O[C@H](CO)[C@@H]1O2,-10.2,nt,nt,-0.9,-21.7[16.7 µM]
O=C1c2ccccc2C(=O)c2c1cccc2-n1nnc2ccccc21,-1.4,1.5,nt,3.4,14.0
COc1cccc(C(=O)Nc2sc3c(c2C#N)CCN(C(C)=O)C3)c1,2.3,-11.7,-1.7,13.6*,-127.6
C[C@H]1CN([C@@H](C)CO)S(=O)(=O)c2ccc(C#CC3CCCCC3)cc2O[C@H]1CN(C)Cc1cccnc1,-6.6,nt,nt,9.9*,5.1[16.7 µM]
COc1ccc(CCN(C)C(=O)CSc2ncnc3sccc23)cc1OC,77.9*,-1.0,-2.2,3.0,0.9
Cc1cccc(Cn2cc(SCC(=O)Nc3nccs3)c3ccccc32)c1,nt,40.8*,68.3,2.8,-17.1
O=C(C1CCCCC1)N1C[C@@H]2[C@H](c3ccccc31)[C@H](CO)N2C(=O)c1ccccc1,4.6,nt,nt,0.5,nt
C[C@@H]1CN([C@H](C)CO)S(=O)(=O)c2ccc(C3=CCCC3)cc2O[C@H]1CN(C)S(C)(=O)=O,13.6,nt,nt,-2.4,9.7[16.7 µM]
C(=C\c1nc(-c2cccnc2)no1)/c1ccccc1,0.3,48.5*,74.7,-1.0,-76.9
Cc1ccsc1/C=N/Nc1nc2ccccc2[nH]1,-13.6,115.2*,48.4,-0.5,-115.6
O=C(Nc1cccc(-c2ccc(N3CCOCC3)nn2)c1)c1ccc(F)cc1F,8.7,19.1,?,1.4,-22.6
CCCC(=O)Nc1ccc2c(c1)C(=O)N(C)C[C@H](OC)[C@H](C)CN(CC1CCOCC1)[C@H](C)CO2,0.5,nt,nt,-0.3,nt
